Compounds with a hit are over-represented: about 2.4% of the library has one in this group of screens.
D2 PAM-1: positively modulates the human D2 dopamine receptor allosterically; P14416; HEK293 T-REx D2, calcium flux, EC20 dopamine potentiation; potentiation, % at 10 µM; 340,000 tested, 0.34% active;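 active = potentiation over 3 SD above the plate norm, cut at about 30% in these data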
Target sequence (P14416 whole entry, looked up): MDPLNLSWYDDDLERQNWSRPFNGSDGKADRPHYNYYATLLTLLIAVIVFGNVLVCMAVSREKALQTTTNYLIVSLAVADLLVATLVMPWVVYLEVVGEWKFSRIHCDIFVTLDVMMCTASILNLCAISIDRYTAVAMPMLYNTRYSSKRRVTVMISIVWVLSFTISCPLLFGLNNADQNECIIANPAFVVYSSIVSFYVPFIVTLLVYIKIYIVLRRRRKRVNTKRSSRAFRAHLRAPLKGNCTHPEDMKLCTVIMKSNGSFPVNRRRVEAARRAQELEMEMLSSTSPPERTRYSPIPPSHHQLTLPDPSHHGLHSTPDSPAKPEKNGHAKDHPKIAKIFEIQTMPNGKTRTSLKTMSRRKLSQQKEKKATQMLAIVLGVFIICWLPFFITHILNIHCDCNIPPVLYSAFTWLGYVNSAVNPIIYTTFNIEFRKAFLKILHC
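Primary screen. Calcium kinetics in induced HEK293 T-REx D2 cells: compound pre-addition 180 s, EC20 dopamine, 180 s more.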
D2 antag: antagonists of human D2 dopamine receptor; P14416; HEK293 TREx D2 cells, calcium flux, dopamine EC80; inhibition, % at 10 µM; 340,000 tested, 2% active; in the data active = inhibition above about 30%; inactive = below that, where a call was filed
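In this primary screen, negative modulation is detected by tracking calcium flux after an EC80 dopamine challenge in inducible HEK293 T-REx D2 cells preexposed to test compound for 180 s.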
D2 ag-1: agonists of human D2 dopamine receptor (beta-arrestin); P14416; DiscoveRx PathHunter D2 beta-arrestin, luminescence, 90 min; 100% = 57 uM dopamine signal; activation, % (concentration not given with the values); 360,000 tested, 0.084% active; AID 624465; in the data active = activation above about 40%
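DiscoveRx PathHunter D2 beta-arrestin cells (2,100/well) attached overnight, then compound-stimulated 90 min at 37 C in HBSS/10 mM HEPES/0.1% Tween-20 buffer; beta-galactosidase complementation read by luminescence after 1 h at ambient temperature. Dopamine 57 uM final (EC100) as control.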
D2 ag-2: D2 dopamine receptor (human) agonism | 340,000 tested, 0.53% active | activation, % at 2 µM | P14416 | HEK293 T-REx D2 cells, calcium flux agonist mode;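 active = activation over 3 SD above normal in the single-dose calcium agonist read, cut at about 30% in these data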
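Agonism is scored from calcium flux in a force-coupled, inducible HEK293 cell line expressing D2, read kinetically for 180 s after compound addition against dopamine controls.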
D2 PAM-2: potentiates the human D2 dopamine receptor allosterically. DiscoveRx D2 beta-arrestin cells, luminescence, 90 min; 100% = 57 uM dopamine signal. 360,000 tested, 0.23% active. potentiation, % (concentration not given with the values). AID 624464; in the data active = potentiation above about 50%
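D2 cells co-treated with compound plus 50 nM dopamine (EC20) for 90 min at 37 deg C to detect potentiation. Beta-arrestin recruitment was read as enzyme-fragment luminescence after 1 h at ambient temperature. Full response was set by 57 uM dopamine.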
A number is an active result; – = inactive; · = no result given.

SMILES	D2 PAM-1	D2 antag	D2 ag-1	D2 ag-2	D2 PAM-2
COc1ccc(NC(=O)C/C(C)=N/NC(=O)CCc2ccccc2)c(OC)c1	–	40	–	–	–
CC(C)(C)NC(=O)C1CC(=O)OC1(C)C (centres undefined)	33	–	–	–	–
CN1/C(=C/C=N/NC(=O)c2ccc([N+](=O)[O-])cc2)C(C)(C)c2ccccc21	–	37	–	–	–
Cc1cc(C)nc(/N=C(\N)Nc2ccc(OCc3ccccc3)cc2)n1	–	69.8	–	63.2	–
CN1CCN(/C(=N\O)c2nonc2N)CC1	–	–	–	–	–
Cc1cc(C)c(NC(=O)C(C)N2CCCCCC2)c(C)c1 (centres undefined)	–	–	–	–	–
CC(=O)[C@@H]1[C@@H](C(=O)c2ccccc2)[C@]2(C(=O)Nc3ccccc32)[C@H]2C=Cc3cc(F)ccc3N12	–	–	–	–	–
CCCNC(=O)C1(C)CCCN(C(=O)Cc2ccc(OC)cc2)C1 (centres undefined)	·	·	–	·	–
CC(C)c1cccc(C(C)C)c1OC(=O)[C@H]1OC(C(C)(C)C)=C[C@@H]1c1ccccc1	–	–	–	–	–
Cc1ccc(CNC(=O)c2csc3c2CCCCC3)cc1	–	–	–	–	–
N#Cc1ccc(C(=O)CN2CCN(c3ccccc3)CC2)cc1	–	–	–	35	–
CCOC(=O)C1CCCCN1C(=O)CCc1c(C)nc2cc(-c3ccccc3)nn2c1C (centres undefined)	–	33	–	–	–
O=C(Nc1ccccc1C(=O)NCc1cccnc1)c1ccco1	–	–	–	–	–
COCCCN(C(=S)Nc1cccc(Cl)c1)C(C)c1ccncc1 (centres undefined)	–	30	–	–	–
COc1cccc(NC(=S)Nc2cc(C)cc(C)n2)c1	–	44	–	–	–
COc1cc(C=O)ccc1OCCSc1ccc(C)cc1	–	–	–	–	–
Cc1cccc(Nc2nc(N)nc(CN3CCN(c4ccccc4F)CC3)n2)c1	·	·	–	·	–
COc1cc(C(=O)NCC(=O)N/N=C(\C)Cc2ccccc2)cc(OC)c1OC	37	–	–	–	–
N#CCSc1nnc2c(Cl)cc(Cl)cn12	–	–	–	–	–
Cc1ccc(-c2nn(-c3ccccc3)cc2C(=O)NCCCN2CCOCC2)cc1	–	31	–	–	–
CCOc1ccc(/C=N/NC(=O)C(OC)c2ccccc2)cc1 (centres undefined)	–	–	–	–	–
C/C(CC(=O)Nc1ccc(N(C)C)cc1)=N\NC(=O)c1ccc(Cl)cc1Cl	–	–	–	–	–
Cc1nn2c(=O)cc(CSc3nc4ccccc4[nH]3)nc2s1	–	39	–	–	–
CC1CCCC(NC2CCCCNC2=O)C1 (centres undefined)	–	–	–	–	–
O=C(NNC1=Nc2cccc3cccc1c23)c1ccc(Br)cc1	–	83	–	–	–
SMILES	D2 PAM-1	D2 antag	D2 ag-1	D2 ag-2	D2 PAM-2
Cc1cc(C(=O)NCC2CCCCC2)ccc1[N+](=O)[O-]	·	–	–	–	–
O=C(COC(=O)c1ccc(F)c(S(=O)(=O)N2CCOCC2)c1)c1ccc(Br)cc1	38	36	–	–	–
CC1CC(C)CN(C(=O)COC(=O)c2cccc([N+](=O)[O-])c2)C1 (centres undefined)	–	–	–	–	–
Cc1ccccc1-c1noc(C23CC4CC(CC(C4)C2)C3)n1	–	75	–	–	–
CC(=O)N1c2ccccc2CCc2ccc(N)cc21	–	–	–	–	–
Cc1cc(C(=O)N2CCN(C/C=C/c3ccccc3)CC2)no1	–	–	–	–	–
Cc1onc(-c2c(F)cccc2Cl)c1C(=O)NCCO	–	–	–	–	–
CCOc1cc(/C=N/NC(N)=O)cc(Br)c1OCC(=O)Nc1ccccc1C	–	–	–	–	53.1
O=C(COC(=O)c1ccc(Cl)c(S(=O)(=O)N2CCCCC2)c1)NCC1CCCCC1	–	44	–	–	–
COc1ccccc1C(=O)NCCn1cc(SCC(=O)NCC2CCCO2)c2ccccc21 (centres undefined)	–	–	–	–	–
COc1cccc(/C=N/Nc2ccc(S(=O)(=O)O)cc2)c1O	·	·	–	·	–
COCCn1nnnc1SCC(=O)c1ccc(F)cc1	–	38.8	–	–	–
Cc1ccccc1S(=O)(=O)N(CC(O)CN1CCCCC1)c1ccccc1 (centres undefined)	–	54	–	–	–
COc1cccc2cc(C(=O)NCc3ccc(Cl)cc3)c(=N)oc12	–	106	–	–	–
COc1cc(/C=N/N2C(=O)CSC2=S)cc(Br)c1O	–	44	–	–	–
O=C(Nc1ccc(Br)cc1)c1ccc2ncsc2c1	–	36.2	–	–	–
O=C(N/N=C/C=C\c1ccccc1[N+](=O)[O-])c1ccccn1	–	81	–	–	–
COCCn1c(CCC(=O)O)ccc1-c1cccs1	–	–	–	–	–
COC(=O)c1cc(NC(=O)CSc2ncn[nH]2)ccc1Cl	–	–	–	–	–
COc1ccccc1Nc1nc(N)nc(CN2CCN(c3ccccc3F)CC2)n1	–	–	–	–	–
Cc1ccccc1-c1noc(-c2ccc(O)cc2)n1	–	46	–	–	–
Cc1ccc[n+](C(C)C(=O)Nc2ccc(C)c([N+](=O)[O-])c2)c1 (centres undefined)	–	42.8	–	–	–
CCOC(=O)c1c(NC(=S)Nc2ccc(OC)cc2)sc2c1CCCCC2	–	–	–	–	–
COC(CNC(=S)Nc1ccc([N+](=O)[O-])cc1)OC	–	35	–	–	–
COc1ccccc1N1CCN(C2CCN(C(=O)c3cccc(F)c3)CC2)CC1	–	–	–	–	–
SMILES	D2 PAM-1	D2 antag	D2 ag-1	D2 ag-2	D2 PAM-2
COc1ccc(CCC(=O)NC(C)c2ccccc2)cc1OC (centres undefined)	–	–	–	–	–
Cc1cc(-c2ccc(C)c(S(=O)(=O)Nc3ccccn3)c2)on1	–	·	·	–	·
NC(=O)Cn1nnc(-c2ccc(C(F)(F)F)cc2)n1	–	–	–	–	–
O=C(CSCC(=O)NC1CC1)Nc1ccc2ccccc2c1	–	35	–	–	–
O=C(COC(=O)C1(c2ccccc2)CC1)N1CCN(c2ccc(F)cc2)CC1	–	35	–	–	–
NS(=O)(=O)c1ccc(CCNC(=O)CSc2ccc(Cl)cc2)cc1	–	–	–	–	–
CC1CCN(c2c([N+](=O)[O-])nn(-c3ccc4c(c3)OCCO4)[n+]2[O-])CC1	–	–	–	–	75
Cc1ccccc1C(=O)N1CCC(C(=O)N(C)CCOc2ccccc2)CC1	–	–	–	–	–
Cc1sc2nc(SCC(=O)NCCCO)n(-c3ccccc3)c(=O)c2c1C	–	–	–	–	–
CCOC(=O)C1=C(CSc2nc(-c3ccncc3)ccc2C#N)OC(N)=C(C#N)C1c1ccc(OC)cc1 (centres undefined)	–	–	–	–	–
CCOc1cc(S(=O)(=O)Nc2ncn[nH]2)ccc1Br	–	–	–	–	–
